In PMC7826789 (International Journal of Molecular Sciences, 2021) one finds Kinases covered data, which are given here for 24 molecules.

Each structure is given as a SMILES string.

For assay [1], the system named is MAPK14.
Assay [2] deals with MELK.
Assay [3] deals with MUSK.
Assay [4] deals with MAPK3.
Assay [5] deals with MAPK7.
Assay [6] deals with NEK3.
The test system of assay [7] is MEK5.
Assay [8] concerns MAPK9.
In assay [9] the test system is MKNK2.
The test system of assay [10] is MKNK1.
Assay [11] deals with MSK1.
Assay [12] deals with NEK2.
For assay [13], the system named is MAPK15.
For assay [14], the system named is MTOR.
In assay [15] the test system is MLCK.

For the molecule `CCc1nc(-c2cccc(C)c2)c(-c2ccncc2)s1` [TPKI-106], the Kinases covered result in assay [1] is recorded as “MAPK14”.
As to `NS(=O)(=O)c1ccc(N/N=C2\C(=O)Nc3ccc(C(=O)NCCc4c[nH]cn4)cc32)cc1` [GW300660X], the Kinases covered entry in assay [2] is given as “MELK”.
For the molecule `Nc1ncnc2occ(-c3ccc(NC(=O)Nc4cc(C(F)(F)F)ccc4F)cc3)c12` [GW770249X], the Kinases covered result in assay [3] is recorded as “MUSK”.
Take `O=C1Nc2ccc(I)cc2C1=Cc1cc(Br)c(O)c(Br)c1` [GW305074X]: in assay [4], the Kinases covered entry is “MAPK3”.
Turning to `CCOc1cc(C(=O)N2CCC(N3CCN(C)CC3)CC2)ccc1Nc1ncc2c(n1)N(C1CCCC1)c1ccccc1C(=O)N2C` [ERK5-IN-1], the Kinases covered entry in assay [5] is “MAPK7”.
With `Cc1ccc(C(=O)NCC(N)=O)cc1-n1c(C)cc(OCc2ccc(F)cc2F)c(Br)c1=O` [PFE-PKIS 1], the Kinases covered result in [1] is “MAPK14”.
Consider `CC(C)C(=O)N[C@@H]1CCN(C(=O)Nc2nc3c(s2)-c2nc(-c4ccccc4Cl)ncc2CC3)C1` [BI00047804], for which the Kinases covered result in assay [6] is given as “NEK3”.
With `CCCS(=O)(=O)Nc1ccc(F)c(-n2cc(-c3cncc(OC)c3)nn2)c1F` [BI00865461], the Kinases covered entry in [7] is “MEK5”.
Take `O=C(O)/C=C/C(=O)O.OCCCNc1nccc(-c2c(-c3ccc(F)cc3)nn3cc(C(F)(F)F)ccc23)n1` [GW569293E]: the Kinases covered entry is listed as “MAPK14” in assay [1] and “MAPK9” in assay [8].
Take `CCc1ccc(Oc2nccc(-c3c(-c4ccc(F)cc4)ncn3C3CCNCC3)n2)cc1` [SB-242719]: the Kinases covered result in [1] is “MAPK14”.
Take `CCCc1cc(N2CCCN(C)CC2)nc2sc3c(N)ncnc3c12` [BI00604564]: in assay [9], the Kinases covered result was “MKNK2”.
For the molecule `COc1cc2ncnc(Nc3ccc(F)c(Cl)c3)c2cc1O[C@H]1CC[C@H](N)CC1` [BIBW3133BS], the Kinases covered entry in [7] was “MEK5”; in assay [10], “MKNK1”.
Consider `COc1cc2ncnc(Nc3cccc(Cl)c3F)c2cc1O[C@H]1CC[C@H]([C@@H]2NCCNC2=O)CC1` [BI00133844], for which, in [7], the Kinases covered entry is recorded as “MEK5”.
On to `CCn1c(-c2nonc2N)nc2cncc(CNC3CCNCC3)c21` [SB-747651A], for which the Kinases covered result in assay [11] is given as “MSK1”.
`C[C@@H](Oc1cc(-n2cnc3ccc(OC4CCN(C)CC4)cc32)sc1C(N)=O)c1ccccc1Cl` [GSK579289A]: in [12], the Kinases covered result is “NEK2”.
Consider `O=C(Nc1n[nH]c2cc(-c3ccsc3)ccc12)C1CC1` [SB-732932], for which, in assay [13], the Kinases covered entry was “MAPK15”.
Consider `C[C@@H](Oc1cc(-n2cnc3ccc(CN4CCN(C)CC4)cc32)sc1C(N)=O)c1ccccc1C(F)(F)F` [GSK461364], for which the Kinases covered entry in assay [12] is “NEK2”.
As for `COCCNC(=O)c1ccc(-c2cc(C(=O)NC3CC3)cc(F)c2C)cc1` [GW868318], in assay [1], the Kinases covered result was “MAPK14”.
Still for that read-out and setting: the entry for `O=c1[nH]c2cc(Nc3ccc(F)cc3F)ccc2n1CC1CCCCC1` [BI00601000] is “MAPK14”.
Turning to `Fc1ccc(-c2nn3ccccc3c2-c2ccncc2)cc1` [GW434756X], the Kinases covered result in [1] is given as “MAPK14”; in assay [8] it was “MAPK9”.
`CCOc1ccc2c(-c3ccnc(Nc4cc(OC)cc(C(F)(F)F)c4)n3)cnn2n1` [GW807982X]: the Kinases covered result in assay [13] is “MAPK15”.
As for `COc1ccc(-c2cc3c(C)nc(N)nc3n([C@H]3CC[C@H](O)CC3)c2=O)cn1` [PFE-PKIS 40], in assay [14], the Kinases covered entry is “MTOR”.
For `CNc1nc(Nc2ccc(C(=O)N3CCOCC3)cc2OC)nc2[nH]cc(Cl)c12` [JH-II-127], the Kinases covered result in [15] is on record as “MLCK”.
For the molecule `CCOc1ccc2c(-c3ccnc(Nc4cccc(C(F)(F)F)c4)n3)cnn2n1` [GW811761X], in [13], the Kinases covered entry was “MAPK15”.
